Source: PubChem BioAssay (Tox21)
Inconclusive results are not listed. Calls of active or inactive are those of the source. Unless noted, the call rests on the fitted dose curve; in most records, active means well fitted curve in the direction sought with a large enough effect in the repeat runs; inconclusive means weak or mixed curves; inactive means no such curve, though single readings can be large; an effect the other way counts as inactive or inconclusive.

Legend:
[1] = A CellTox Green Cytotoxicity Assay to monitor cytotoxicity in HEK293 cells - 32 hour (AID 1224881); further: nearly all actives have a fitted effect of over 40% in size
How it was run: (§1)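 Nonlytic real-time cytotoxicity: HEK293 + CellTox Green reagent plated, 5 h preincubation, pintool compound addition (23 nL in DMSO), 37 C for 40 h, fluorescence measured at successive time points.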

[2] = A CellTox Green Cytotoxicity Assay to monitor cytotoxicity in HepG2 cells - 0 hour (AID 1224882); further: nearly all actives have a fitted effect of over 35% in size
How it was run: (§2)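 Read-out is fluorescence of a cyanine dye excluded from live cells that stains DNA of dead HepG2 cells, with signal proportional to cytotoxicity. Plates were read at 0, 8, 16, 24, 32 and 40 h after compound addition.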

[3] = A CellTox Green Cytotoxicity Assay to monitor cytotoxicity in HepG2 cells - 32 hour (AID 1224883); further: nearly all actives have a fitted effect of over 50% in size
How it was run: as §2

[4] = A CellTox Green Cytotoxicity Assay to monitor cytotoxicity in HEK293 cells - 8 hour (AID 1224884); further: nearly all actives have a fitted effect of over 35% in size
How it was run: as §1

[5] = qHTS RealTime-Glo MT Cell Viability Assay in HepG2 cells - 16 hour (AID 1224885); further: nearly all actives have a fitted effect of over 50% in size
How it was run: (§3)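 Cells + NanoLuc/prosubstrate dispensed (600 cells/well) → 5 h at 37 C/5% CO2 → compounds in DMSO transferred → 40 h incubation at 37 C, luminescence read at 0, 8, 16, 24, 32, 40 h.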

[6] = qHTS RealTime-Glo MT Cell Viability Assay in HEK293 cells - 24 hour (AID 1224886); further: top concentration of the series differs between compounds; nearly all actives have a fitted effect of over 50% in size
How it was run: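 Tox21 10K qHTS, HEK293, 600 cells/well, RealTime-Glo reagent co-dispensed with cells; 5 h preincubation, compound by pintool, 37 C, luminescence at 0–40 h.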

[7] = qHTS RealTime-Glo MT Cell Viability Assay in HEK293 cells - 8 hour (AID 1224887); further: top concentration of the series differs between compounds; nearly all actives have a fitted effect of over 50% in size
How it was run: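 Cells were seeded together with NanoLuc luciferase and a prosubstrate that viable cells reduce to a luciferase substrate. After a 5 h incubation at 37 C/5% CO2, compounds were added and luminescence was measured repeatedly during 40 h of treatment.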

[8] = A CellTox Green Cytotoxicity Assay to monitor cytotoxicity in HEK293 cells - 16 hour (AID 1224888); further: nearly all actives have a fitted effect of over 35% in size
How it was run: as §1

[9] = qHTS RealTime-Glo MT Cell Viability Assay in HepG2 cells - 0 hour (AID 1224889); further: nearly all actives have a fitted effect of over 50% in size
How it was run: as §3

[10] = A CellTox Green Cytotoxicity Assay to monitor cytotoxicity in HepG2 cells - 8 hour (AID 1224890); further: nearly all actives have a fitted effect of over 45% in size
How it was run: as §2

[11] = qHTS assay to identify small molecule antagonists of the estrogen receptor alpha (ER-alpha) signaling pathway using the BG1 cell line in the presence of 0.1 nM 17-beta-estradiol - cell viability counter screen (AID 1259241); further: nearly all actives have a fitted effect of over 40% in size
How it was run: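 Measures cytotoxicity alongside the ER-alpha antagonist readout: VM7Luc4E2 cells, charcoal-stripped serum, 0.1 nM 17beta-estradiol final, 22 hr compound incubation at 37C, CellTiter-Fluor fluorescence.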

[12] = qHTS assay to identify small molecule antagonists of the androgen receptor (AR) signaling pathway using the MDA cell line in the presence of 0.5 nM R1881 - cell viability counter screen (AID 1259242); further: nearly all actives have a fitted effect of over 45% in size
How it was run: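 Counter screen for cytotoxicity run in the same wells as the AR antagonist reporter screen: MDA-kb2 cells were treated 16 hr with test compounds and 0.5 nM R1881, then live-cell protease activity was measured by fluorescence.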

[13] = target: Estrogen receptor (Homo sapiens) (UniProt P03372); test: qHTS assay to identify small molecule antagonists of the estrogen receptor alpha (ER-alpha) signaling pathway using the BG1 cell line in the presence of 0.1 nM 17-beta-estradiol (AID 1259244); further: nearly all actives have a fitted effect of over 50% in size
How it was run: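 Cells: VM7Luc4E2, endogenous ER-alpha, 4x ERE-luc stable. Pre-culture 5 d, phenol red-free, charcoal-stripped FBS. Plated 24 h, compound + E2 0.1 nM final, 22 h 37C/5% CO2. Readout ONE-Glo luminescence.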

[14] = qHTS assay to identify small molecule HDAC inhibitors (AID 1259364); further: top concentration of the series differs between compounds; nearly all actives have a fitted effect of over 45% in size
How it was run: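 Luminescence from a cell-permeant luminogenic class I/II HDAC substrate reports endogenous deacetylase activity in intact HCT-116 cells treated with compounds for 2 h.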

[15] = qHTS assay to identify small molecule HDAC inhibitors - cell viability counter screen (AID 1259365)
How it was run: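 Following a 2hr exposure of overnight-plated wild-type HCT-116 cells to DMSO-delivered compounds, CellTiter-Glo was added and luminescence recorded after 30min at room temperature.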

[16] = qHTS assay to identify small molecule agonists of the sonic hedgehog signaling (Shh) pathway - cell viability counter screen (AID 1259366); further: nearly all actives have a fitted effect of over 50% in size
How it was run: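 After a 4hr attachment at 37C, NIH/3T3 cells bearing an integrated Gli1-driven luciferase reporter were dosed with compounds. Treatment lasted 24hr, with the final hour including CellTiter-Fluor for a fluorescence viability measurement.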

[17] = qHTS assay to identify small molecule antagonists of the sonic hedgehog signaling (Shh) pathway - cell viability counter screen (AID 1259367); further: nearly all actives have a fitted effect of over 55% in size
How it was run: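 NIH/3T3-derived Gli1-Luc reporter cells (2,000 per well) rested 4 hr at 37 C, then received DMSO compounds plus conditioned medium. After 23 hr of treatment, CellTiter-Fluor was added for 1 hr at 37C and fluorescence read.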

[18] = qHTS assay to identify small molecule agonists of the sonic hedgehog signaling (Shh) pathway (AID 1259368; calls by dose curve;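 further: NIH/3T3-derived 3T3Gli1-Luc cells carrying a stable Gli1-driven firefly luciferase reporter; series mostly up to about 92 µM; nearly all actives have a fitted effect of over 15% in size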)
How it was run: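 3T3Gli1-Luc (NIH/3T3 clone, stable Gli1-Luc); 4 hr pre-incubation, then cpd in DMSO 24 hr, 37 C/5% CO2; luciferase reagent 30 min RT; luminescence.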

[19] = target: Androgen receptor (Homo sapiens) (UniProt P10275); test: qHTS assay to identify small molecule antagonists of the androgen receptor (AR) signaling pathway using the MDA cell line in the presence of 0.5 nM R1881 (AID 1259243); further: nearly all actives have a fitted effect of over 50% in size
How it was run: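 Luciferase luminescence is the read-out: compounds are tested for suppressing 0.5 nM R1881-driven MMTV reporter activity in MDA-kb2 cells after 16 hr at 37C.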

[20] = qHTS assay to identify small molecule phospholipidosis (PLD) inducers (AID 1259344; active means well fitted curve in the direction sought with a large enough effect; an effect the other way counts as inactive or inconclusive)
How it was run: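 HepG2 cells on collagen I, attached 4 h at 37 C, were co-treated with compound and LipidTOX Red dye for 24 h at 37 C, then fixed with paraformaldehyde plus Hoechst 33342 and imaged by high-content microscopy for phospholipid accumulation.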

Measured: Potency

Chain of Estrogen receptor (Homo sapiens) (P03372 whole entry, looked up): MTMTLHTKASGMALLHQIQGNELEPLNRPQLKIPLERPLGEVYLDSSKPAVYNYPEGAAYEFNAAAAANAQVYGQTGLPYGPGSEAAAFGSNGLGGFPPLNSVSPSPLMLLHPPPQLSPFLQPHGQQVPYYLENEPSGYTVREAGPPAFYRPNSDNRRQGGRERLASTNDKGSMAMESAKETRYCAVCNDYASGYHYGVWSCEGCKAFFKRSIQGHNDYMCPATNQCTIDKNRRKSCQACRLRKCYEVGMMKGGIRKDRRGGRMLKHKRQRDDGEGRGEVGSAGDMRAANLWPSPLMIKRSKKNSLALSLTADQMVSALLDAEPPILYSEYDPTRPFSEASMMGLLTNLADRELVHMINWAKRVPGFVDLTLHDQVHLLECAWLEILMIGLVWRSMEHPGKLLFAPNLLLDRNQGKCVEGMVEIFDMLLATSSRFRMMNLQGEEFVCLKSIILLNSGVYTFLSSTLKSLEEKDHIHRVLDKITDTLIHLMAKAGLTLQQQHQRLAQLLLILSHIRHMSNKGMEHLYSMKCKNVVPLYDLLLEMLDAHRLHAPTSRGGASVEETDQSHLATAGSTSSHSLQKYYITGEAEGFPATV
Chain of Androgen receptor (Homo sapiens) (P10275 whole entry, looked up): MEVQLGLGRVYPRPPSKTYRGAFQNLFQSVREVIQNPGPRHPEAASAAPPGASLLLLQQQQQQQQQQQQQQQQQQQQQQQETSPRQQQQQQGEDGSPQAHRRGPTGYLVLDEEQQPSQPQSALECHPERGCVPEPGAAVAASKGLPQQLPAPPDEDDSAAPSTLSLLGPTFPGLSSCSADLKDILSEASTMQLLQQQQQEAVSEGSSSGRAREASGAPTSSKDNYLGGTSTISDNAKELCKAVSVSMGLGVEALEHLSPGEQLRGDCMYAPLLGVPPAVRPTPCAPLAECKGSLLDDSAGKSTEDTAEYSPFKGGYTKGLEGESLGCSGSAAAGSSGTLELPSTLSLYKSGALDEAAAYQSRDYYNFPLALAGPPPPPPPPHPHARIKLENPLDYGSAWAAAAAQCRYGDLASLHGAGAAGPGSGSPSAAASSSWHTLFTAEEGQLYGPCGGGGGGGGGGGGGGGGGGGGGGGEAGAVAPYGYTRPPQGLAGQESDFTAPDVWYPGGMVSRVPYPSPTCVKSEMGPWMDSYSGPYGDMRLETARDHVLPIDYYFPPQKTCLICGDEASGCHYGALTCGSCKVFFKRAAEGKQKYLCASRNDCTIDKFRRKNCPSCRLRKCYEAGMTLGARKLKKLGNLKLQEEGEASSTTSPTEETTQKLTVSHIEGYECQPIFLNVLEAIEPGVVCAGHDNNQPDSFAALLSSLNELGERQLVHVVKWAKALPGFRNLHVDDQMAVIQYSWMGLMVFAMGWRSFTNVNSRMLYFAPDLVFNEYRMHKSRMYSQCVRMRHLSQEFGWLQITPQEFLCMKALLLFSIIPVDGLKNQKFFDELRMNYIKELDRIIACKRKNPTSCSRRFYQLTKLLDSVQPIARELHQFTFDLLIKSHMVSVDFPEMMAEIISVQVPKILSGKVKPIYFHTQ

OCC(CO)(CO)CO
not listed: [19] | [20]
inactive: all other assays above

Cc1nnc(NS(=O)(=O)c2ccc(N)cc2)s1
inactive: all assays above

Cc1ccc(C(C)C)cc1
not listed: [20]
inactive: all other assays above

Cc1ccc(Cl)cc1
not listed: [19] | [20]
inactive: all other assays above

CC(O)CNCC(C)O (stereo not given)
not listed: [19] | [20]
inactive: all other assays above

CC(C=O)Cc1ccc(C(C)(C)C)cc1 (stereo not given)
not listed: [13] | [20]
inactive: all other assays above

CCc1cccc(CC)c1N
not listed: [20]
inactive: all other assays above
